Coupling enz: coupling enzyme interference in Giardia aldolase counter-screen; coupling enzyme system counterscreen, AmpLite Red fluorescence; activity change, negative = inhibition, % at 58.2 µM, hits read low; 0.67% of 290,000 active; in the data active = activity change below about -30%
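Counterscreen of the coupled detection system alone, without aldolase: glyceraldehyde-3-phosphate coupling enzymes plus AmpLite Red readout. Compounds at 57.5 uM final, 10 min RT preincubation, 20 min RT reaction, fluorescence 525/598 nm.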
TrxR1 substrate: substrates of rat thioredoxin reductase 1; AID 588456; purified TrxR1 substrate turnover, NADPH consumption readout; O89049; Potency, µM (titrated, usually from 114 µM); 0.01% of 390,000 active; note: nearly all actives have a fitted effect of over 50% in size
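Rat TrxR1, dispensed at 90 nM, was prereduced with 400 uM NADPH (final) for 5 min at ~22 deg C, then incubated with compound 15 min before 400 uM selenite. A first-read NADPH fluorescence drop versus no-compound background flagged substrates.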
GALK inhibitor: galactokinase (human) inhibition. P51570. Purified GALK, Kinase-Glo residual ATP luminescence. Potency, µM (top dose mostly 57.5 µM), most hits filed as inhibitors. 0.007% of 270,000 active. AID 1868
Target sequence (P51570 whole entry, looked up): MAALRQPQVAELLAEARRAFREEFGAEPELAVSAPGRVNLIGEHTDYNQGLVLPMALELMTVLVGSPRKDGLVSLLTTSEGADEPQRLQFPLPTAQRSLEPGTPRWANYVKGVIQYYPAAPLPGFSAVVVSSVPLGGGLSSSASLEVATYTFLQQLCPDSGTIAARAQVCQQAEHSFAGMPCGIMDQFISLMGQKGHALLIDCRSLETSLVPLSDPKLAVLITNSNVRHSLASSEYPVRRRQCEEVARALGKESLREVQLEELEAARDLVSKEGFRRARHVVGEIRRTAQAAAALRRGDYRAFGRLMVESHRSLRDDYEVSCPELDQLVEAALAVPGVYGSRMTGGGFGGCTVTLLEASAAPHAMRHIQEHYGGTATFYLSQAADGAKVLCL
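5 nM enzyme, 35 uM ATP, 100 uM galactose, 20 mM HEPES pH8.0, 5 mM MgCl2; 1 h RT; residual ATP by Kinase-Glo Plus luminescence, qHTS format.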
TrxR1 inh: blocks rat thioredoxin reductase 1 | 1% of 390,000 active | recombinant rTrxR1, NADPH fluorescence consumption, selenite substrate | AID 588453 | Potency, µM (highest dose often 114 µM), most hits filed as inhibitors | O89049; note: nearly all actives have a fitted effect of over 65% in size
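Rat TrxR1 (90 nM in the dispensed reagent) was pre-reduced with 400 uM NADPH for 5 min at room temperature, then incubated with compound for 15 min. After 400 uM selenite was added, NADPH fluorescence (Ex 340/Em 450 nm) was followed for 8 min.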
USP1 inh: USP1/UAF1 (human) deubiquitinase inhibition; recombinant USP1/UAF1, Ub-Rhodamine cleavage fluorescence; Potency, µM (series often up to 57.1 µM), usual class: inhibitors; 0.23% of 390,000 active; note: nearly all actives have a fitted effect of over 60% in size
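1 nM enzyme complex + cpd, 15 min RT; start with Ub-Rho 150nM final; kinetic fluorescence ex 480/em 540, 6 reads q60 s. Buffer 50mM HEPES pH 7.8, 0.5mM EDTA, 0.1 mg/ml BSA, 1mM TCEP, 0.01% Tween-20.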
Each line names hits and unclear results; the compound was inactive in the other large screens; ! = not confirmed by another sample. Sampled rows, rich in hits. Any-hit rate of the full collection: about 1.5%. Unless noted, calls come from the whole dose curve; as a rule, active = well fitted curve in the direction sought with a large enough effect; inconclusive = small, poorly fitted or top-dose-only effect, or another doubt; inactive = no such curve, though single readings can be large; an effect the other way counts as inactive or inconclusive.

O=C(Cc1ccc(Cl)cc1)NO	none (no result: Coupling enz, GALK inhibitor, USP1 inh)
Brc1cccc[n+]1Cc1ccc(C[n+]2ccccc2Br)cc1	none (no result: Coupling enz, GALK inhibitor, USP1 inh)
Cc1cc(/C=C2\C=Cc3ccccc32)cc(C)c1N	none (no result: Coupling enz, GALK inhibitor, USP1 inh)
O=c1[nH]c2c(s1)C=Nc1ccccc1N2	USP1 inh 28µM
Cc1cccn2c(=O)c3cc(C#N)c(=NC(=O)c4ccco4)n(Cc4ccco4)c3nc12	none
O=C(O)c1ccc(-c2ccc(/C=c3/sc4nc5ccccc5n4c3=O)o2)cc1Cl	TrxR1 inh inconclusive, USP1 inh 28µM (no result: GALK inhibitor)
O=C(O)c1ccc(S(=O)(=O)/N=C2\C=C(Nc3ccccc3F)C(=O)c3ccccc32)cc1	Coupling enz -45.4, TrxR1 substrate inconclusive, GALK inhibitor inconclusive, USP1 inh 2.51µM
COC(=O)c1cc(=O)c(O)c2c(O)c(O)ccc2c1	Coupling enz -30.6 (no result: TrxR1 substrate, GALK inhibitor, TrxR1 inh, USP1 inh)
COc1ccc2nc3ccccc3nc2c1NC(=O)c1ccc(Cl)cc1Cl	Coupling enz -33.3
CCCCc1nc(NCCNC(=O)c2ccco2)c(C#N)c2c1CSC(C)(C)C2	TrxR1 inh 50µM
Cc1ccc(S(=O)(=O)NCC23C=CC(O2)C2C(=O)N(c4ccccc4)C(=O)C23)cc1 (stereo not given)	TrxR1 inh 2.8µM
O=C(/C=C/Nc1ccccc1)c1ccccc1	none
COc1cc([N+](=O)[O-])ccc1-c1ccc(/C=C2\C(=O)ON=C2c2ccccc2)o1	TrxR1 inh 7.9µM (no result: Coupling enz, GALK inhibitor)
CC(=O)Nc1ccc(-c2csc(NC(=O)C3CC(=O)N(c4ccc5c(c4)OCCO5)C3)n2)cc1 (stereo not given)	Coupling enz -35
O=CC(=O)c1ccc(Cl)cc1	none (no result: Coupling enz, GALK inhibitor, USP1 inh)
O=C1CC2(CCCCC2)CC(=O)N1CCc1ccccc1	USP1 inh inconclusive (no result: Coupling enz, GALK inhibitor)
Cn1ccnc1C(O)c1cc(C(C)(C)C)c(O)c(C(C)(C)C)c1 (stereo not given)	TrxR1 inh 32µM
CCOc1ccc(/C=C/C(=O)c2cc(Br)ccc(=O)c2O)cc1	TrxR1 inh 35µM, USP1 inh inconclusive
CCOc1cc(/C=C2\C(=O)ON=C2c2ccccc2)cc(Br)c1O	GALK inhibitor inconclusive, TrxR1 inh 14µM
Cc1cc(C)c2nc(NNC(=O)c3cc(=O)c4ccccc4o3)sc2c1	USP1 inh 28µM
Cc1ccccc1NC(=S)Nc1cccc2cnccc12	Coupling enz -52
COc1ccc(C2=NN(C(=O)c3ccccc3)C(c3cccc([N+](=O)[O-])c3)C2)cc1 (stereo not given)	none
C[C@@H](C(=O)NCc1ccccc1)[C@@H]1C[C@@]1(C)[C@@H](NC(=O)OCc1ccccc1)c1ccccc1	none (no result: GALK inhibitor)
O=c1c(Cl)cc(Cl)nn1-c1ccccc1	TrxR1 inh 25µM
COc1cccc(C(C2C(=O)CC(C)(C)CC2=O)C2C(=O)CC(C)(C)CC2=O)c1	TrxR1 inh inconclusive
NC(=O)/C=C\C(=O)Nc1cccc(C(F)(F)F)c1	TrxR1 inh 25.1µM
O=C1ON=C(c2ccc(Cl)cc2)/C1=C/c1ccc(O)cc1	TrxR1 inh 3.2µM
Cc1ccc(C)c(NC(=S)Nc2cccc3cnccc23)c1	Coupling enz -37, TrxR1 inh inconclusive, USP1 inh inconclusive
C(=C\c1nc2ccccc2o1)/c1ccc2c(c1)OCO2	none (no result: Coupling enz, GALK inhibitor, USP1 inh)
CCC1CCCCN1C(=O)CSc1nc2ncccc2[nH]1 (stereo not given)	TrxR1 inh 50µM (no result: Coupling enz)
CCN(CC)c1ccc(/C=C2\C=Cc3ccccc32)cc1	none (no result: Coupling enz, GALK inhibitor, USP1 inh)
C=C1C=C(C(F)F)n2ncc(C(=O)NCc3ccc(Cl)cc3)c2N1	none (no result: Coupling enz, GALK inhibitor, USP1 inh)
CC1=NOC(=O)/C1=C/c1ccc(O)cc1	TrxR1 inh inconclusive
Cc1cc(C)cc(N2C(=O)CC(Sc3ncn[nH]3)C2=O)c1 (stereo not given)	TrxR1 inh inconclusive
CCCCC1(Br)C(=O)N(c2ccccc2)N(c2ccccc2)C1=O	TrxR1 inh 28µM (no result: Coupling enz, GALK inhibitor)
C=C1C=C(C(F)F)n2ncc(C(=O)NCc3ccc(OC)c(OC)c3)c2N1	none (no result: Coupling enz, GALK inhibitor, USP1 inh)
O=C(C[n+]1cccc(Br)c1)c1ccc(I)cc1	none (no result: Coupling enz, GALK inhibitor, USP1 inh)
COC(=O)C1=C(C)N(Cc2ccccc2)C(=NCc2ccco2)N[C@H]1c1ccc(Br)cc1	none (no result: TrxR1 substrate, GALK inhibitor, TrxR1 inh, USP1 inh)
CC(C)(C)N(Cc1ccc2c(c1)OCO2)C(=O)/C=C\S(=O)c1ccccc1 (stereo not given)	TrxR1 inh 79µM (no result: Coupling enz, GALK inhibitor)
O=C(c1ccccc1)c1ccc(O)cc1O	USP1 inh 28.2µM
Cc1cccc(N2C(=O)CC(Sc3nc(C)cc(C)n3)C2=O)c1 (stereo not given)	TrxR1 inh inconclusive
COc1ccc(-c2nc3c(c4c2C[C@H](c2ccccc2)OC4)CN(C(=O)Cc2cccs2)CC3)c(C)c1	none (no result: TrxR1 substrate, GALK inhibitor, TrxR1 inh, USP1 inh)

Compound activity (PubChem BioAssay)
